Some of the results follow. Results filed as inconclusive are left out. A number with no mark means an inactive call. Calls follow the shape of the dose curve; as a rule, active = well fitted inhibition curve with a large enough effect; inconclusive = small, poorly fitted or top-dose-only effect, or another doubt; inactive = no such curve, though single readings can be large or run the other way.

Luciferin 4-monooxygenase (Photinus pyralis), sequence (P08659 whole entry, looked up): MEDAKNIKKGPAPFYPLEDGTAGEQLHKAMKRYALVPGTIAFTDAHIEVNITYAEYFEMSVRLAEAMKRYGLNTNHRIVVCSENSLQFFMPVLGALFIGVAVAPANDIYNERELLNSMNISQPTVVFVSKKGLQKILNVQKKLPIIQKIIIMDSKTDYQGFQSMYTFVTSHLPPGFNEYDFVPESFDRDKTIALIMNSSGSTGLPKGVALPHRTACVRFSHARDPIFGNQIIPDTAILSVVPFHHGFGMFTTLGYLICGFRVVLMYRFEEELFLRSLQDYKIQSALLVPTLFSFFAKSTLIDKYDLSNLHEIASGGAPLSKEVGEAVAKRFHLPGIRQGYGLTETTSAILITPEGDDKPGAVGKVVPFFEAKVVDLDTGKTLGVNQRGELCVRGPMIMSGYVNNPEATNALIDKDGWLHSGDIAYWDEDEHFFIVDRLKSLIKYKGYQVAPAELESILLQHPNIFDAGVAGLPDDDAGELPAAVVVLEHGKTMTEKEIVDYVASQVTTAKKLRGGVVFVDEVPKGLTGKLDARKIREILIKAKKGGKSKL

This assay has as its target Luciferin 4-monooxygenase (Photinus pyralis) (UniProt P08659). The assay can be described thus: Biochemical FLuc counterscreen for small molecule modulators of PMP22 gene expression (AID 1508640). Also: % of control where 0% means no effect. The following applies: purified P. pyralis FLuc, luminescence, 10 min; series mostly up to 57.5 µM; activity, negative = inhibition: at the top concentration. From the text: Assay Provider: Jim Inglese Ph.D. National Center for Advancing Translational Science, National Institutes of Health, Rockville, MD CMT is a heterogeneous group of neurological disorders that affect approximately 1 in 2,500 people. In particular, the most common form of CMT, CMT1A is genetically linked to the duplication of the PMP22 gene which leads to Schwann cell overexpression, thus manifesting itself as a typical case of dose-sensitive diseases. To identify small molecule compounds that can mediate the expression of PMP22 we developed a phenotypic assay screening strategy by utilizing genome editing techniques to construct Schwann cell lines containing novel reporter technology to monitor the transcriptional or translational regulation of PMP22. For high sensitivity we use a bioluminescent reporter system embedded in the 3' UTR of the PMP22 gene (S16(c9) Pmp22-F2sN) to identify compounds that inhibit gene expression. […] We can further discriminate the effect of all transcriptionally active molecules on PMP22 translation or stability with an assay that incorporates a short NLuc peptide (HiBiT) at the C-terminus of expressed PMP22 (S16(f8) PMP22-HiBiT) allowing alpha complementation and luminescence detection of membrane-associated PMP22 protein. These assays were screened against the NCATS Sytravon Library Collection. Miniaturization of these assays to 1536-well plate format for quantitative high throughput screening (qHTS) yielded rich data sets immediately from the qHTS assay (S16(c9) Pmp22-F2sN), when compared with data from a cell viability assay (Cell TiterGlo) to identify compounds that decreased the output signals through cellular toxicity to streamline the selection process of actives for subsequent characterization using the HiBiT assay (S16(f8) PMP22-HiBiT).
Biochemical FLuc assay PROTOCOL TABLE (format as described by Inglese J, Shamu CE and Guy RK. 2007) SEQUENCE No. (e.g., 1, 2, 3, etc.); PARAMETER (e.g., Cells, Incubation, Reagent, etc.); VALUE and DESCRIPTION. 1. Reagent. Add 3 uL substrate per well into Greiner 1536-well white/solid bottom high base, medium binding plates. 2. Compounds. Library compounds and controls added at 23nL per well, transferred by Pin Tool. 3. Incubation. Incubate plates 15 min at ambient temperature. 4. Reagent. Add 1uL FLuc enzyme solution per well of Greiner 1536-well plates. 5. Incubation. Incubate plates at room temperature for 10 min., protect from light. 6. Detector. FLuc luminescence measured using CCD-based camera (Viewlux). NOTES (numbers refer to Sequence numbers above; values are from representative experiments) 1. Dispense freshly prepared substrate (final concentration of 10 uM D-Luciferin, 10 mM Mg-Acetate, 50 mM Tris Acetate pH 7.6, 10 uM ATP, 0.01 % Tween-20, 0.05 % BSA) into 1,536-well Greiner white/solid bottom high base, medium binding plates. Protect from light. 4. Freshly prepared enzyme solution containing 10 nM P. pyralis in 50 mM Tris Acetate was filtered through a […] prior to dispensing. 6. Luminescence Read (Fluc): Clear filter; Exposure = 10 sec, Gain = High, Speed = Slow, Binning = 2X REFERENCES: 1. Inglese J, Shamu CE and Guy RK, Reporting data from high throughput screening of small molecule libraries, Nature Chemical Biology, 2007, 3(8): 438-441. doi.org/10.1038/nchembio0807-438 2. Yasgar A, Shinn P, Jadhav A, Auld DS, Michael S, Zheng W, Austin CP, Inglese J and Simeonov A, Compound Management for Quantitative High-Throughput Screening. J. Assoc. Lab. Auto., 2008, 13: 79-89. doi: 10.1016/j.jala.2007.12.004 3. […] Chemistry & Biology, 2012, 19: 1060-1072. doi.org/10.1016/j.chembiol.2012.07.015
On the technique in general: Counterscreens check selectivity or assay interference.
Take `Cc1ccc(C)n1-c1nnc(N2CCC(C(=O)NCc3ccccc3Cl)CC2)s1`: the “activity, negative = inhibition” value was 3.2%. With `Cc1ccccc1CNC(=O)CSc1nnc(C)c2c(C)n(-c3ccccc3)nc12`, the “activity, negative = inhibition” value was -2.97%. Regarding `CCC1=Nc2cc(C(=O)NCCCOC(C)C)ccc2Sc2ccc(C)cc21`, the “activity, negative = inhibition” value was 7.24%. The same measure for `O=C(NCCCN1CCN(c2cccc(Cl)c2)CC1)c1nnc(Cc2ccc(F)cc2Cl)o1`: -10.3%; for `CCCN1C(=O)C(O)(CC(=O)c2ccc(CC)cc2)c2cc(Br)ccc21` (centres undefined): -8.85%; for `Cc1cc(F)ccc1NS(=O)(=O)c1ccc(-n2cccn2)cc1`: 10.4%. The same measure for `CCCCOc1ccc(CN2C(=O)C(=O)c3cc(Br)cc(C)c32)cc1OC`: -19.2%; for `CCOC(=O)c1c(C)[nH]c(CCC(=O)NCCCN2CCN(c3cc(C)ccc3C)CC2)c1C`: -2.52%. With `CCOC(=O)c1ccc(NC(=O)CSc2nc3c([nH]c4ccccc43)c(=O)n2C)cc1` the figure was -12.3%; with `COc1ccccc1Nc1c2c(nc3ccc(NC(=O)/C=C/c4cc(OC)c(OC)c(OC)c4)cc13)CCCC2`, 14.3%. As for `CCCn1c2ccccc2c2cnn(CC(=O)NCC3CCN(Cc4ccc(C)cc4)CC3)c(=O)c21`, the “activity, negative = inhibition” value is 11.2%. Regarding `CC(C)(C)c1ccc(C(=O)NCC(c2ccco2)S(=O)(=O)c2ccc(F)cc2)cc1` (centres undefined), the “activity, negative = inhibition” value is -13.4%.

As for `COc1cccc(NC(=O)CSC2=Nc3ccccc3C3=NC(CC(=O)NC4CCCCC4)C(=O)N23)c1` (centres undefined), the “activity, negative = inhibition” value was -5.76%. Turning to `CCCS(=O)(=O)c1ncc(Cl)c(C(=O)Nc2scc(-c3ccccc3)c2C(=O)OCC)n1`, the “activity, negative = inhibition” value is -3.4%. Regarding `Cc1ccc(NC(=O)c2nc(S(=O)(=O)Cc3cccc(C)c3)ncc2Cl)cc1`, the “activity, negative = inhibition” value was -10.5%.

Take `O=C(c1ccc(C(F)(F)F)cc1)N1CCC(c2nc(-c3ccc(S(=O)(=O)N4CCCC4)cc3)no2)CC1`: the “activity, negative = inhibition” value is -8.99%. The same measure for `CCc1ccc(C2CC(=O)c3c([nH]c(C(=O)OCc4ccc(C)cc4)c3C)C2)cc1` (centres undefined): 0.949%; for `CCCn1c(=N)c(C(=O)NCc2ccccc2)cc2c(=O)n3cccc(C)c3nc21`: -4.12%; for `O=C(c1ccc2c(c1)N(Cc1ccc(F)cc1)C(=O)c1ccccc1S2(=O)=O)N1CCN(c2ccccn2)CC1`: 9.29%. On to `Cc1cc(OCC(=O)NCC2(N(C)C)CCCCC2)cc(C)c1Cl`, for which the “activity, negative = inhibition” value was -9.58%. With `COc1ccc(CCNC(=O)c2cc(=O)c3c(C)cc(C)cc3o2)cc1OC` the figure was -17.4%; with `CCC1CCCCN1CCCNC(=O)c1cc2c(Cl)nc3ccccc3c2s1` (centres undefined), -2.7%; with `CCOCCCNC(=O)c1c(NC(=O)c2nc(SC)ncc2Cl)sc2c1CCCC2`, 5.33%. With `CCOC(=O)c1ccc(N2C(=O)c3n[nH]c(C)c3C2c2ccc(O)c(OC)c2)cc1` (centres undefined), the “activity, negative = inhibition” value is 5.22%. With `O=C(CCS(=O)(=O)c1ccccc1)N(Cc1cccnc1)c1nc2c(F)cccc2s1` the figure was -3.07%; with `CCOC(=O)C1CCN(C(=O)CSc2c3c(nc4ccc(Cl)cc24)CCCC3)CC1`, -10.6%; with `Cc1cccc(Nc2cc(C)nc(-n3nc(C)cc3C)n2)c1`, -12.2%. `Cc1sc(C2C(C#N)=C(N)N(c3cccc(Cl)c3)C3=C2C(=O)CCC3)cc1CN1CCOCC1` (centres undefined): the “activity, negative = inhibition” value was 1.68%. On to `COc1ccccc1-c1cc(C(F)(F)F)nc(S(=O)(=O)CCCC(=O)Nc2ccc(F)cc2F)n1`, for which the “activity, negative = inhibition” value was -2.16%. With `Cc1ccc(Cn2c(C)c3cnn(CC(=O)NCc4ccccc4)c(=O)c3c2C)cc1` the figure was -12.3%; with `O=S(=O)(c1ccc(Cl)cc1)c1nnn2c1nc(NC1CCCC1)c1sccc12`, -5.21%.

As to `CC(=O)N1CCCc2cc(S(=O)(=O)N3CCCC(C(=O)N4CCN(c5cccc(Cl)c5)CC4)C3)ccc21` (centres undefined), the “activity, negative = inhibition” value was -3.04%.

With `Cc1nnc(SCC(=O)NCc2ccccc2Cl)c2nn(-c3ccccc3)c(C)c12`, the “activity, negative = inhibition” value is -3.49%. With `CCOc1ccc(NC(=O)c2c(NC(=O)Cc3ccccc3)sc3c2CCC(C)C3)cc1` (centres undefined), the “activity, negative = inhibition” value is -21.9%. With `CCOC(=O)c1c(C)[nH]c(CCC(=O)NCCCN2CCN(c3cccc(Cl)c3)CC2)c1C`, the “activity, negative = inhibition” value was 2.39%. The same measure for `COc1cccc(NC(=O)N(Cc2cn(C)c3ccccc23)C2CCCCCC2)c1`: 0.718%; for `COc1ccc(-c2onc(C)c2C)cc1S(=O)(=O)NCC1CCN(Cc2cccc(F)c2)CC1`: -1.38%. With `Cc1ccc(OCCSc2nc3ccc(NC(=O)COc4ccc(C)cc4)cc3s2)cc1`, the “activity, negative = inhibition” value is 2.02%. For `Cc1ccc(CCNC(=O)C2CCN(c3nnc(-n4cccc4CNc4ccc(C)cc4)s3)CC2)cc1`, the “activity, negative = inhibition” value was -6.01%.
